PubChem BioAssay (EPA / NIEHS)
Inconclusive results are not listed. A structure can be active in one record and inactive in another. Activity calls are given as the source filed them. How the source made its calls: active means hit-call score of the fitted dose curve at least 0.9, where 1 is the maximum; inconclusive means response in the unintended direction; inactive means score below 0.9.

Columns and labels:
[1] = molecular target: Cellular tumor antigen p53 (Homo sapiens) (UniProt P04637); assay: TOX21_p53_BLA_p3_ratio: Tox21 HCT-116 p53 Agonism Beta-lactamase Assay, Ratio, Phase 3 (AID 2283596)
Sequence of Cellular tumor antigen p53 (Homo sapiens) (P04637 whole entry, looked up): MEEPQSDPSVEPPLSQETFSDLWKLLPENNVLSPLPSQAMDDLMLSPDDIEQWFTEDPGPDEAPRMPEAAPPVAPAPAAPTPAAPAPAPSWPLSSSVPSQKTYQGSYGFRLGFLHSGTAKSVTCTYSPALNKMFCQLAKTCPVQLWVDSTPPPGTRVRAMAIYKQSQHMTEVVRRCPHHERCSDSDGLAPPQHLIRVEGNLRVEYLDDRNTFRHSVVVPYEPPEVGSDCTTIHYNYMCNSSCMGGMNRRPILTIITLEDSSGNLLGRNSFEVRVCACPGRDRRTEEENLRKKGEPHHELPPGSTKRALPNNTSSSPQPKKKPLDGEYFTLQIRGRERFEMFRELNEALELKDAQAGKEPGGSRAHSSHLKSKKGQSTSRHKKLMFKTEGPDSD
Method in brief: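 Cells were seeded at 4000/well, rested 5 h at 37C, then dosed with DMSO compound solutions (217-fold dilution) for 16 h. CCF4-AM substrate was loaded for 2 h at room temperature, and the 460/530 nm emission ratio was fitted for gain of signal versus DMSO.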

[2] = TOX21_p53_BLA_p4_viability: Viability Assessment in the Tox21 HCT-116 p53 Agonism Beta-lactamase Assay, Phase 4 (AID 2283597);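 further: hits lower the luminescence signal meaning cytotoxicity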
Method in brief: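 ATP content by CellTiter-Glo luminescence, 30 min RT, read after the beta-lactamase ratio step. Cells: HCT116, 4000/well, compound added after 5 h, exposure 16 h at 37C. Signal loss = reduced viability.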

[3] = TOX21_p53_BLA_p5_viability: Viability Assessment in the Tox21 HCT-116 p53 Agonism Beta-lactamase Assay, Phase 5 (AID 2283600)
Method in brief: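 ATP luminescence (CellTiter-Glo, 30 min, RT) served as the viability read-out, with loss of signal indicating cytotoxicity. Compounds in DMSO were pinned at a 217-fold dilution onto 4000 cells/well and incubated 16 h, 37C.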

[4] = molecular target: Cellular tumor antigen p53 (Homo sapiens) (UniProt P04637); assay: TOX21_p53_BLA_p4_ratio: Tox21 HCT-116 p53 Agonism Beta-lactamase Assay, Ratio, Phase 4 (AID 2283601)
Method in brief: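 Signal is the blue/green (460nm/530nm) ratio of cleaved versus uncleaved CCF4-AM substrate, read after 2 h substrate loading. Cells were HCT116 carrying the p53-responsive beta-lactamase reporter, dosed 16 h at 37C, 5% CO2; CellTiter-Glo measured in parallel.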

[5] = Tanguay_ZF_120hpf_MORT_legacy: (Legacy) Oregon State University Tanguay Lab 120 Hour Post-fertilization zebrafish Assay for Mortality (AID 2283633);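 on AC50: fitted as increase in binary mortality versus DMSO negative control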
Method in brief: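 Brightfield scoring of embryo death (binary) at 24 and 120 hpf; static exposure 6–120 hpf, 28C, sealed and foil-covered. Pronase-dechorionated 5D wild-type larvae, single embryo per well. DMSO 0.64% v/v; trimethyltin chloride 5uM positive control.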

[6] = Tanguay_ZF_120hpf_YSE_legacy: (Legacy) Oregon State University Tanguay Lab 120 Hour Post-fertilization zebrafish Assay for Yolk Sac Edema (AID 2283634)
Method in brief: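 Binary brightfield scoring of yolk sac edema at 120 hpf; DMSO baseline, gain-of-signal fitting. Dechorionated 5D larvae, one per well, static exposure 6–120 hpf, 28C, 0.64% DMSO. Dead embryos not scored.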

[7] = Tanguay_ZF_120hpf_SNOU_legacy: (Legacy) Oregon State University Tanguay Lab 120 Hour Post-fertilization zebrafish Assay for Snout Malformation (AID 2283637)
Method in brief: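 Binary snout-malformation call at 120 hpf in wild-type 5D embryos, chorion removed by pronase, under static exposure from 6 hpf at 28C (0.64% DMSO). Embryos dying by 24 or 120 hpf excluded.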

[8] = Tanguay_ZF_120hpf_JAW_legacy: (Legacy) Oregon State University Tanguay Lab 120 Hour Post-fertilization zebrafish Assay for Jaw Malformation (AID 2283638);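 on AC50: active means more embryos with jaw malformation than DMSO controls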
Method in brief: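 Binary jaw-malformation calls at 120 hpf by brightfield imaging; DMSO (0.64% v/v) = baseline. Embryos: 5D wild-type, pronase-dechorionated, one per well from 6 hpf, static exposure, 28C, sealed, dark.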

[9] = Tanguay_ZF_120hpf_OTIC_legacy: (Legacy) Oregon State University Tanguay Lab 120 Hour Post-fertilization zebrafish Assay for Otic Vesicle Malformation (AID 2283639)
Method in brief: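 Binary scoring of otic vesicle defects at 120 hpf in zebrafish (Tropical 5D) held under static exposure at 28C, sealed and shaded, with final DMSO 0.64%. Embryos dying by 24 or 120 hpf excluded; fitted positively against DMSO.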

[10] = Tanguay_ZF_120hpf_PE_legacy: (Legacy) Oregon State University Tanguay Lab 120 Hour Post-fertilization zebrafish Assay for Pericardial Edema (AID 2283640);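 on AC50: potency for increased incidence of pericardial edema versus DMSO baseline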
Method in brief: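 Static waterborne exposure, 5D wild-type embryos, 28C, to 120 hpf; final DMSO 0.64% (vol/vol). Binary PE call at 120 hpf by brightfield; fitted upward vs DMSO baseline. 5uM trimethyltin chloride as positive control.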

[11] = Tanguay_ZF_120hpf_BRAI_legacy: (Legacy) Oregon State University Tanguay Lab 120 Hour Post-fertilization zebrafish Assay for Brain Malformation (AID 2283641)
Method in brief: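 Read-out: binary brain morphology call at 120 hpf (brightfield), fitted in gain-of-signal direction vs DMSO. Wild-type Tropical 5D embryos, static exposure, 28C, 0.64% DMSO final; 5uM trimethyltin chloride as positive control.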

[12] = Tanguay_ZF_120hpf_SOMI_legacy: (Legacy) Oregon State University Tanguay Lab 120 Hour Post-fertilization zebrafish Assay for Somite Malformation (AID 2283647)
Method in brief: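 Binary brightfield scoring of somite defects at 120 hpf in 5D wild-type larvae; one dechorionated embryo per well, static exposure from 6 hpf, 28C, sealed and dark. Final DMSO 0.64%; trimethyltin chloride 5uM positive control.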

[13] = Tanguay_ZF_120hpf_CFIN_legacy: (Legacy) Oregon State University Tanguay Lab 120 Hour Post-fertilization zebrafish Assay for Caudal Fin Malformation (AID 2283649)
Method in brief: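 Dechorionated 5D wild-type zebrafish, static exposure 6–120 hpf, 28C, sealed and dark, 0.64% v/v DMSO final. Binary fin-malformation call at 120 hpf, brightfield; gain of signal vs DMSO baseline.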

[14] = Tanguay_ZF_120hpf_PIG_legacy: (Legacy) Oregon State University Tanguay Lab 120 Hour Post-fertilization zebrafish Assay for Pigmentation Malformation (AID 2283650)
Method in brief: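 Pigment malformation recorded as a binary call at 120 hpf in zebrafish (Tropical 5D) exposed singly from 6 hpf after pronase dechorionation. Static, sealed, 28C exposure, 0.64% DMSO; mortality excludes scoring; positive-direction fit against DMSO.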

[15] = Tanguay_ZF_120hpf_CIRC_legacy: (Legacy) Oregon State University Tanguay Lab 120 Hour Post-fertilization zebrafish Assay for Circulatory Malformation (AID 2283651)
Method in brief: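 Binary circulatory malformation call at 120 hpf by brightfield imaging of zebrafish larvae; chorion removed at 4 hpf, static exposure from 6 hpf in sealed dark plates at 28C, final DMSO 0.64%; non-mortality endpoints skipped if embryo died.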

[16] = molecular target: Cellular tumor antigen p53 (Homo sapiens) (UniProt P04637); assay: TOX21_p53_BLA_p5_ratio: Tox21 HCT-116 p53 Agonism Beta-lactamase Assay, Ratio, Phase 5 (AID 2283599)
Method in brief: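 Beta-lactamase reporter ratio (blue 460 nm over green 530 nm, 405 nm excitation) after 2 h CCF4-AM loading, in HCT-116 cells exposed 16 h at 37 C to compounds pinned at 217-fold dilution. Increases relative to DMSO baseline scored.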

[17] = Tanguay_ZF_120hpf_EYE_legacy: (Legacy) Oregon State University Tanguay Lab 120 Hour Post-fertilization zebrafish Assay for Eye Malformation (AID 2283636);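 further: binary presence or absence of eye malformation scored by brightfield in 120 hpf larvae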
Method in brief: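 Binary brightfield scoring of eye defects at 120 hpf after static exposure from 6 hpf of single pronase-dechorionated wild-type embryos (28C, 0.64% DMSO). Non-mortality endpoints omitted where embryos died; fit vs DMSO.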

[18] = Tanguay_ZF_120hpf_PFIN_legacy: (Legacy) Oregon State University Tanguay Lab 120 Hour Post-fertilization zebrafish Assay for Pectoral Fin Malformation (AID 2283648);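 further: each larva judged yes or no for fin defect by brightfield with dead larvae skipped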
Method in brief: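 Pectoral fin malformation was recorded as a binary endpoint at 120 hpf in wild-type Tropical 5D larvae, which had been dechorionated and exposed statically from 6 hpf at 28C in 0.64% DMSO. Dead embryos were excluded.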

Measured: AC50

C#CCOS(=O)OC1CCCCC1Oc1ccc(C(C)(C)C)cc1 (configuration not stated)
inactive: [1] | [2] | [3] | [4] | [5] | [6] | [7] | [8] | [9] | [10] | [11] | [12] | [13] | [14] | [15]
active: [1] 2.53 µM | [2] 70.4 µM

CN(C)C(=S)SSC(=S)N(C)C
inactive: [1] | [2] | [16] | [3] | [4] | [5] | [6] | [17] | [8] | [9] | [10] | [11] | [12] | [13] | [14] | [15]
active: [1] 29.3 µM | [16] 77 µM

CC1=C(C(=O)Nc2ccccc2)SCCO1
active: [5] 40.4 µM
not listed: [7] | [12] | [16] | [17] | [18]
inactive: all other assays above

COP(=S)(OC)Oc1nc(Cl)c(Cl)cc1Cl
active: [8] 34 µM
not listed: [1] | [2] | [7] | [10] | [16] | [18]
inactive: all other assays above

CS/C(C)=N/OC(=O)N(C)SN(C)C(=O)O/N=C(\C)SC
not listed: [2] | [7] | [12] | [15] | [16] | [18]
inactive: all other assays above

O=C(Nc1ccccc1)Nc1ccnc(Cl)c1
active: [1] 46.1 µM | [4] 41 µM | [10] 50.5 µM
not listed: [7] | [16] | [17] | [18]
inactive: all other assays above

COc1nc(C)nc(NC(=O)NS(=O)(=O)c2ccccc2Cl)n1
inactive: [1] | [3] | [4]

COP(N)(=O)SC (configuration not stated)
not listed: [2] | [4] | [7] | [8] | [16] | [17] | [18]
inactive: all other assays above

COC(=O)C(C)Oc1ccc(Oc2ccc(Cl)cc2Cl)cc1 (configuration not stated)
not listed: [3] | [4] | [7] | [16] | [18]
inactive: all other assays above

COc1cnc(OC)n2nc(NS(=O)(=O)c3c(OCC(F)F)cccc3C(F)(F)F)nc12
not listed: [2] | [6] | [7] | [11] | [16] | [18]
inactive: all other assays above

Oc1ccccc1-c1ccccc1
not listed: [7] | [9] | [16]
inactive: all other assays above

CNC(=S)S
not listed: [3] | [7] | [15] | [16] | [18]
inactive: all other assays above

CCCCOC(=O)c1ccccc1C(=O)OCCCC
not listed: [2] | [3] | [7] | [16] | [18]
inactive: all other assays above

CCOc1cc(Oc2ccc(C(F)(F)F)cc2Cl)ccc1[N+](=O)[O-]
inactive: [1] | [2] | [3] | [4] | [5] | [6] | [8] | [10] | [12] | [13]

CCCN(CCC)c1c([N+](=O)[O-])cc(S(N)(=O)=O)cc1[N+](=O)[O-]
not listed: [1] | [2] | [3] | [4] | [7] | [16] | [18]
inactive: all other assays above
